From PubChem BioAssay (NCATS)
Records with an inconclusive call do not appear. Calls of active or inactive are those of the source. Unless noted, calls come from the whole dose curve; as a rule, active = well fitted curve in either direction with a large enough effect (not every such curve was filed as active); inconclusive = small, poorly fitted or top-dose-only effect, or another doubt; inactive = flat fitted curve, though single readings scatter.

Legend:
[1] = biological target: Lysosomal acid glucosylceramidase (Homo sapiens) (UniProt P04062); assay: Glucocerebrosidase-p2 (AID 348; in the data active = potency below about 10 µM; note: potency is the fitted concentration of half-maximal effect); conditions: purified GBA, blue fluorogenic substrate, 40 min
Sequence of Lysosomal acid glucosylceramidase (Homo sapiens) (P04062 whole entry, looked up): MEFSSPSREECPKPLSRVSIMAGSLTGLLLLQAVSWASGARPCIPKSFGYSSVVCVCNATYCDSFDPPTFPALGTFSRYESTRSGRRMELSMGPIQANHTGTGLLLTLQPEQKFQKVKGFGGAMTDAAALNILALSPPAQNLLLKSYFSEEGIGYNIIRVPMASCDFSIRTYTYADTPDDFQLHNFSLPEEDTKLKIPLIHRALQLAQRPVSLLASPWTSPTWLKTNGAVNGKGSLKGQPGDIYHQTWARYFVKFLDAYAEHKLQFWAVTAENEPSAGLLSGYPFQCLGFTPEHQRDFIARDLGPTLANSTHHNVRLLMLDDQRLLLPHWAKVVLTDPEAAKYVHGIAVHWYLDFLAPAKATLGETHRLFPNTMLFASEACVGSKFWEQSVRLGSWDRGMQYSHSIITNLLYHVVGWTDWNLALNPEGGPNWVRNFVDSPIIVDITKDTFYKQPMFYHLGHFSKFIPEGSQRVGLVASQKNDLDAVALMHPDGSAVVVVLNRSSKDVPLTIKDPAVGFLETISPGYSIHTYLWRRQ
Procedure, shortened: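 Compounds titrated from 0.6 nM upwards against 0.2 nM enzyme in pH 5.9 citric acid/KH2PO4, taurocholate, tween-20; blue fluorogenic substrate 80 uM, 40 min room temperature, stopped and read Ex 365/Em 440 for AC50.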

[2] = AP1 Signaling Pathway (AID 357); conditions: ME-180 AP-1-bla reporter, EGF-induced, beta-lactamase ratio, 5 h; at 7.69 µM (top of the series) unless noted;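 note: ME-180 reporter cells stimulated with EGF at its EC50 level; % is set by controls: 0 for no effect and ±100 for the full control effect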
Procedure, shortened: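 First, ME-180 AP-1-bla cells were cultured overnight at 37 °C in low-serum Opti-MEM. Next, titrated compounds with EC50 EGF were incubated 5 hours. Finally, CCF4 was added for 2.5 hours and the 460/530 nm ratio recorded.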

[3] = NFAT Signaling Pathway (AID 444); conditions: Jurkat NFAT-bla M1, carbachol, beta-lactamase ratio, 5 h; at 7.69 µM (top of the series) unless noted;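 note: carbachol stimulus at about its EC50 of 1 µM final; % is set by controls: 0 for no effect and ±100 for the full control effect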
Procedure, shortened: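 Jurkat cells with NFAT-driven β-lactamase reporter and co-expressed M1 receptor, stimulated with carbachol (final 1 uM, ~EC50), compound titration, 5 h at 37 °C. CCF4 loaded 1 h at RT; 460/530 nm ratio gave %activity and AC50.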

[4] = Stat Signaling Pathway (AID 446); conditions: ME-180 SIE beta-lactamase reporter, IL-6 stimulated, 5 h; at 7.69 µM (top of the series) unless noted;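 note: ME-180 cervical cancer cells given 40 pM IL-6 alongside compound; SIE-controlled beta-lactamase reporter measured as 460/530 nm FRET emission ratio; % is set by controls: 0 for no effect and ±100 for the full control effect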
Procedure, shortened: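 IL-6/STAT signaling read in ME-180 cells via an SIE beta-lactamase reporter. Stimulus was 40 pM IL-6 (its AC50) for 5 hrs, so both activation and inhibition register.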

[5] = biological target: Glucocorticoid receptor (Homo sapiens) (UniProt P04150); assay: GR-EFC Redistribution (AID 451; calls by dose curve; note: potency is the fitted concentration of half-maximal effect); conditions: CHO-K1 GR-EFC translocation, beta-gal luminescence, 2 h
Sequence of Glucocorticoid receptor (Homo sapiens) (P04150 whole entry, looked up, the tested form may be a part): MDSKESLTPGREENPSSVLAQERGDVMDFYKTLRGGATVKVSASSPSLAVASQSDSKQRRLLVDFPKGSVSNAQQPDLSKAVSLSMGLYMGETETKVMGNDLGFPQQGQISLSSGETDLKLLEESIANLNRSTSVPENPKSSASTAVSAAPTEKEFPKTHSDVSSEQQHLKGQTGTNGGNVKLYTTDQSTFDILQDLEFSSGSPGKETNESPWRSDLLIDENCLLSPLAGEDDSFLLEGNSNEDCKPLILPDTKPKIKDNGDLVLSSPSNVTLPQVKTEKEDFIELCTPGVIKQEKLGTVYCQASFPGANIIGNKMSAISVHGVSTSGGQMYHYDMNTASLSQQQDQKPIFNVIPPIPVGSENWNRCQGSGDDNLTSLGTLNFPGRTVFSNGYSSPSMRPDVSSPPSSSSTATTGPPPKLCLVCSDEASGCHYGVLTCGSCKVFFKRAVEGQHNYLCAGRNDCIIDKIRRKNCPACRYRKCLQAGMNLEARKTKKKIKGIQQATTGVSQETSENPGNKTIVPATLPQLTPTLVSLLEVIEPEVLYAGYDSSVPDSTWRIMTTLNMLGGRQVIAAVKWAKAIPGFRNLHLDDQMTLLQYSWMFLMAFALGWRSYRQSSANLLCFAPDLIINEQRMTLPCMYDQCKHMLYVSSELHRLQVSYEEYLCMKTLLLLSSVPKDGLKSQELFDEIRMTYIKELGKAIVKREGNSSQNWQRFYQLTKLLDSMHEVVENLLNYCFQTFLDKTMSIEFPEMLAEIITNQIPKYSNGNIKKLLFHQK
Procedure, shortened: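 CHO-K1 cells expressing nuclear EA and GR-ED fragments of b-gal; compounds titrated up to 46 uM final, 2 h at 37 C. GR nuclear translocation read as complemented b-gal luminescence after 1 h RT detection.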

[6] = biological target: Mitogen-activated protein kinase 10 (Mus musculus) (UniProt Q61831); assay: JNK3 AlphaScreen Assay (AID 530); conditions: JNK3 lysate, c-Jun phosphorylation; series mostly up to 57.1 µM;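 note: kinase came from lysate of stimulated human HepG2 cells; signal reports phosphorylation of biotinylated GST-cJun 1-79 at Ser73 with 10 µM ATP; % is set by controls: 0 for no effect and ±100 for the full control effect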
Procedure, shortened: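 qHTS format: compounds tested as titrations against IL-1beta/TNF-alpha-activated HepG2 lysate JNK3 with biotin-GST-cJun substrate and 10 uM ATP at room temperature. Loss of anti-phospho-cJun AlphaScreen signal indicates inhibition.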

[7] = biological target: 3',5'-cyclic-AMP phosphodiesterase 4B (Homo sapiens) (UniProt Q07343); assay: qHTS Assay for Inhibitors of PDE-IV (AID 607; active = well fitted activation curve with a large enough effect in the main read-out, with a control signal flat, not every such curve was filed as active; note: % of control where 0% means no effect); conditions: HEK293 ACTOne CNG channel cells, membrane potential fluorescence; series mostly up to 22.9 µM
Sequence of 3',5'-cyclic-AMP phosphodiesterase 4B (Homo sapiens) (Q07343 whole entry, looked up): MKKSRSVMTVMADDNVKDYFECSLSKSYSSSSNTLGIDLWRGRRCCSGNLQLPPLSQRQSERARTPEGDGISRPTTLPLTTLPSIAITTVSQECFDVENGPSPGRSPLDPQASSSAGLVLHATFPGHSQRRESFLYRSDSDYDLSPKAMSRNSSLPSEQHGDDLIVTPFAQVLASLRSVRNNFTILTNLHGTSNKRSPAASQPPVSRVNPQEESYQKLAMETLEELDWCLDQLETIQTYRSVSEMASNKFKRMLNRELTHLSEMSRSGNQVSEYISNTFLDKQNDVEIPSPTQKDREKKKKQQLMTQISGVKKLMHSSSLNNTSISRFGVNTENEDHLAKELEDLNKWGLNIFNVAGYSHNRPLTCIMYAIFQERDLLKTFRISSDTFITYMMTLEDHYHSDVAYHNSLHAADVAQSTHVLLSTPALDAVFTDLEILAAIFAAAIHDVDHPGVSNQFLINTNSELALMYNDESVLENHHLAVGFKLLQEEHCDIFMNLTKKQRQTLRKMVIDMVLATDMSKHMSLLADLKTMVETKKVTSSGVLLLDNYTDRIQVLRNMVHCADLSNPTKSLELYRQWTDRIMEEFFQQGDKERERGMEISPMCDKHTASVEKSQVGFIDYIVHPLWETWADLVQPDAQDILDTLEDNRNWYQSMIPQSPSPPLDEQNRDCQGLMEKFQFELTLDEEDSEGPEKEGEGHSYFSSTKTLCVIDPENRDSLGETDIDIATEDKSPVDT
Procedure, shortened: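 Live HEK293 cells with a modified cyclic nucleotide-gated (CNG) channel report intracellular cAMP via membrane-potential dye fluorescence (ex 535/em 590 nm). Endogenous PDE-IV was targeted. Compounds were tested at up to 22.9 uM final; RO 20-1724 100 uM served as control.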

[8] = qHTS Assay for Lipid Storage Modulators (AID 1519; calls by dose curve); conditions: Drosophila S3 cells, BODIPY lipid droplet/cell ratio, laser cytometry, cells loaded with oleic acid; for activity change, negative = inhibition: at 57.5 µM (top of the series)
Procedure, shortened: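 Cells seeded at 5,000 per well were treated with compounds over a concentration series and loaded with oleic acid (400 uM, as added). Lipid droplet fluorescence (488 nm excitation, 500-530 nm channel) was read by laser-scanning cytometry and normalized to 20 uM Triacsin C.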

[9] = Primary qHTS for small molecule stabilizers of the endoplasmic reticulum resident proteome: Secreted ER Calcium Modulated Protein (SERCaMP) assay (AID 1508630; active = well fitted curve in the direction sought with a large enough effect; an effect the other way counts as inactive or inconclusive; note: % is set by controls: 0 for no effect and ±100 for the full control effect); conditions: SH-SY5Y GLuc-SERCaMP (Gaussia luciferase released on ER calcium loss) secretion, thapsigargin, luminescence; series mostly up to 38.4 µM
Procedure, shortened: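 GLuc-SERCaMP-expressing SH-SY5Y cells, pretreated 16 h with compound, are challenged with thapsigargin to empty ER calcium stores; after 4 h, coelenterazine is added directly to the medium and luminescence is imaged.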

[10] = biological target: Glucocorticoid receptor (Homo sapiens) (UniProt P04150); assay: GR-GFP Redistribution (AID 450;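 active = compounds whose dose series gives a full or clear partial fitted curve of increased nuclear translocation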; note: potency is the fitted concentration of half-maximal effect); conditions: U2OS GR-GFP nuclear translocation, laser cytometry, 2 h
[11] = qHTS Assay for Identification of Small Molecule Agonists for Hypoxia Response Element Signaling Pathway (AID 914; active = well fitted activation curve with a large enough effect in the signal ratio, with a control signal flat, not every such curve was filed as active; the % refers to the signal ratio; note: % of control where 0% means no effect); conditions: ME-180 (cervical carcinoma) HRE-bla reporter, beta-lactamase ratio, CoCl2, 17 h; activation: stronger effect = higher value
Procedure, shortened: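 Compounds in a titration series were added to ME-180 reporter cells alongside an EC50 level of CoCl2. After 17 hours, beta-lactamase activity was read as the 460nm/530nm emission ratio of CCF4, giving AC50 values.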

[12] = Confirmation and Secondary Assay for Modulators of Hemoglobin Beta Chain Splicing at IVS2 705 locus (AID 930; active = well fitted curve in the direction sought with a large enough effect; an effect the other way counts as inactive or inconclusive;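 note: HeLa cells stably expressing the EGFP-705 splicing reporter; GFP fluorescence per well restored by corrected splicing of the IVS2-705 intron in EGFP; % of control where 0% means no effect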); conditions: HeLa EGFP-705 splicing reporter, GFP fluorescence, 48 h; series mostly up to 38.3 µM
Procedure, shortened: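 Assay measures total GFP intensity per well in HeLa EGFP-705 cells after 2 days with compound; mis-splicing normally truncates EGFP, so fluorescence indicates corrected splicing.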

[13] = biological target: Ubiquitin carboxyl-terminal hydrolase 1 (Homo sapiens) (UniProt O94782); assay: Inhibitors of USP1/UAF1: Pilot qHTS (AID 504865; active = well fitted curve in the direction sought with a large enough effect; an effect the other way counts as inactive or inconclusive;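 note: rhodamine fluorescence freed from ubiquitin-rhodamine substrate followed over time; top concentration of the series differs between compounds; % is set by controls: 0 for no effect and ±100 for the full control effect; nearly all actives have a fitted effect of over 35% in size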); conditions: purified USP1/UAF1, Ub-rhodamine cleavage fluorescence; series mostly up to 54.9 µM
Sequence of Ubiquitin carboxyl-terminal hydrolase 1 (Homo sapiens) (O94782 whole entry, looked up): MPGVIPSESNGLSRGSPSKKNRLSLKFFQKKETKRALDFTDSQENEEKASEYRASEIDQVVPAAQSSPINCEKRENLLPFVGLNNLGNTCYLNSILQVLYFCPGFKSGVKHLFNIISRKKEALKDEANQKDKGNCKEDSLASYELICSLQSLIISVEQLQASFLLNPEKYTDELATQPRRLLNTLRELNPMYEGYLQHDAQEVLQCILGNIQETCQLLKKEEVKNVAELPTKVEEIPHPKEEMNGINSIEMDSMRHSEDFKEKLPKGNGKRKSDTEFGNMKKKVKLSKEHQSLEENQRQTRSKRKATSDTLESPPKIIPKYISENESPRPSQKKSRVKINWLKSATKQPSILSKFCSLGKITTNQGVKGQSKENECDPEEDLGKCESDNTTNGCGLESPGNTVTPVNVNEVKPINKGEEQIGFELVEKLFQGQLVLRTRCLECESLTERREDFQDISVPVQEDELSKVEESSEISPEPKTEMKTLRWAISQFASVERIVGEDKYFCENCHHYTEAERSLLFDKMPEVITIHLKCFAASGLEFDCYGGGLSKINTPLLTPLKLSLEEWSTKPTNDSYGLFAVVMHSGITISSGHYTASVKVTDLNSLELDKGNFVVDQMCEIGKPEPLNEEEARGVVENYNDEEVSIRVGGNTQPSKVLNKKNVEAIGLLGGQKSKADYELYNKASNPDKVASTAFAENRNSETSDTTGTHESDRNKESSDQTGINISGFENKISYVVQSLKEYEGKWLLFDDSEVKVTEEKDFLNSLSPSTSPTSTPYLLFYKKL
Procedure, shortened: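 USP1/UAF1 complex at 1 nM preincubated 15 min at room temperature with compound, then Ub-Rho substrate added at 150 nM final. Fluorescence (480/540 nm) read kinetically in 50 mM HEPES pH 7.8, 0.5 mM EDTA, 1 mM TCEP, 0.1 mg/ml BSA, 0.01% Tween-20.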

[14] = biological target: Cytochrome P450 3A4 (Homo sapiens) (UniProt P08684); assay: qHTS Assay for Inhibitors and Substrates of Cytochrome P450 3A4 (AID 884; active = well fitted curve in the direction sought with a large enough effect; an effect the other way counts as inactive or inconclusive; note: % is set by controls: 0 for no effect and ±100 for the full control effect; nearly all actives have a fitted effect of over 50% in size); conditions: recombinant CYP3A4, Luciferin-PPXE luminescence; series mostly up to 57.1 µM
Sequence of Cytochrome P450 3A4 (Homo sapiens) (P08684 whole entry, looked up): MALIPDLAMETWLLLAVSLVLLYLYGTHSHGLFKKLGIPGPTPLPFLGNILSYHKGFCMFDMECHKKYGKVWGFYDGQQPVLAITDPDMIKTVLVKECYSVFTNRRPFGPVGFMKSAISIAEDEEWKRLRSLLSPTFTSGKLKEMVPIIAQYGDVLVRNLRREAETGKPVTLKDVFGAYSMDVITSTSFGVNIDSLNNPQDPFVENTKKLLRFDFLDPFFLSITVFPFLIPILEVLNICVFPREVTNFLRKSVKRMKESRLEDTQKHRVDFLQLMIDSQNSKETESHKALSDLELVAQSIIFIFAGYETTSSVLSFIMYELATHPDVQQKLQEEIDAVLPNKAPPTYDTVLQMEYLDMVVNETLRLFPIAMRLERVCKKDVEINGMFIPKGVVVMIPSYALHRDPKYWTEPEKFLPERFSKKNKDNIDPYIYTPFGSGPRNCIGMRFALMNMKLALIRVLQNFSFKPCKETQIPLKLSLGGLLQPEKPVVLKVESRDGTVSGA
Procedure, shortened: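 20 nM human CYP3A4 with 25 uM Luciferin-PPXE (at KM) in 200 mM KPO4, preincubated 10 min with compound; NADPH regeneration started a 60 min RT reaction. Luciferin detected by luminescence, normalized to 57 uM ketoconazole as full inhibition.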

[15] = biological target: Cytochrome P450 3A4 (Homo sapiens) (UniProt P08684); assay: qHTS Assay for Activators of Cytochrome P450 3A4 (AID 885; active = well fitted curve in the direction sought with a large enough effect; an effect the other way counts as inactive or inconclusive; note: nearly all actives have a fitted effect of over 65% in size); conditions: recombinant CYP3A4, Luciferin-PPXE luminescence, 60 min; series mostly up to 57.1 µM
Procedure, shortened: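 Quantitative HTS format: compounds preincubated with 20nM human CYP3A4 and Luciferin-PPXE substrate at KM, reaction started by NADPH regeneration, stopped after 60 min, luciferase luminescence read 20 min later.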

[16] = measured here: cell count channel max response
[17] = measured here: lipid channel max response

Cc1noc(C)c1C(=O)N1CCC2(CCCN(C(=O)Nc3cccc(C#N)c3)C2)CC1
Potency [1]: > 11.4 µM (inactive) | activity change, negative = inhibition [2]: -3.54% (inactive) | activity change, negative = inhibition [3]: -25.9% (inactive) | activity, negative = inhibition [4]: -0.0853% (inactive) | Potency [5]: > 46 µM (inactive) | Potency [6]: inactive | Potency [7]: inactive | activity change, negative = inhibition [8]: 9.42% (inactive) | max response [8, 16]: 12.8% | max response [8, 17]: 23.7% | outcome [9]: inactive

COc1ccccc1CNc1ncncc1-c1ccccc1CN(C)C
Potency [1]: > 11.4 µM (inactive) | activity change, negative = inhibition [2]: -14.2% (inactive) | activity change, negative = inhibition [3]: -25.5% (inactive) | Potency [10]: > 46 µM (inactive) | Potency [5]: > 46 µM (inactive) | Potency [6]: inactive | Potency [7]: inactive | activation [11]: -9.29% (inactive) | outcome [12]: inactive | activity change, negative = inhibition [8]: 5.27% (inactive) | max response [8, 16]: 12.7% | max response [8, 17]: 17.5% | Potency [13]: inactive | outcome [9]: inactive

CS(=O)(=O)N1CCC2(CCN(c3ccccn3)CC2)CC1
Potency [1]: > 11.4 µM (inactive) | activity change, negative = inhibition [2]: -5.04% (inactive) | activity change, negative = inhibition [3]: -12.8% (inactive) | activity, negative = inhibition [4]: -2.94% (inactive) | Potency [5]: > 46 µM (inactive) | Potency [6]: inactive | Potency [7]: inactive | activity change, negative = inhibition [8]: 6.49% (inactive) | max response [8, 16]: 5.01% | max response [8, 17]: 13.9% | outcome [9]: inactive

COc1ccc(C(=O)N2CCC3(CC2)CCN(c2ccccc2)CC3)cc1
Potency [1]: > 11.4 µM (inactive) | activity change, negative = inhibition [2]: -11.8% (inactive) | activity change, negative = inhibition [3]: 1.53% (inactive) | activity, negative = inhibition [4]: -8.92% (inactive) | Potency [5]: > 46 µM (inactive) | Potency [6]: inactive | Potency [7]: inactive | Potency [14]: inactive | activation [11]: -13.6% (inactive) | activity change, negative = inhibition [8]: 4.37% (inactive) | max response [8, 16]: 9.05% | max response [8, 17]: 17.4% | outcome [9]: inactive

O=C(Nc1cccc(F)c1)N1CC[C@@]2(CCCN(C(=O)c3ccncc3)C2)C1
Potency [1]: > 11.4 µM (inactive) | activity change, negative = inhibition [2]: -4.21% (inactive) | activity change, negative = inhibition [3]: 9.18% (inactive) | activity, negative = inhibition [4]: -6.29% (inactive) | Potency [6]: inactive | Potency [7]: inactive | activity change, negative = inhibition [8]: 5.32% (inactive) | max response [8, 16]: 15.8% | max response [8, 17]: 23.2% | outcome [9]: inactive

COc1ccc(C(=O)N2CCC3(CC2)CN(c2ncccn2)C3)cc1
Potency [1]: > 11.4 µM (inactive) | activity change, negative = inhibition [2]: -9.3% (inactive) | activity change, negative = inhibition [3]: 13.7% (inactive) | activity, negative = inhibition [4]: -24.2% (inactive) | Potency [5]: > 46 µM (inactive) | Potency [6]: inactive | Potency [7]: inactive | activity change, negative = inhibition [8]: 1.87% (inactive) | max response [8, 16]: 12.3% | max response [8, 17]: 16.8% | outcome [9]: inactive

O=C(c1ccncc1)N1CCC[C@@]2(CCN(c3ccncc3)C2)C1
Potency [1]: > 11.4 µM (inactive) | activity change, negative = inhibition [2]: -13.7% (inactive) | activity change, negative = inhibition [3]: -14.9% (inactive) | activity, negative = inhibition [4]: -3.85% (inactive) | Potency [5]: > 46 µM (inactive) | Potency [6]: inactive | Potency [7]: inactive | activity change, negative = inhibition [8]: 3.8% (inactive) | max response [8, 16]: 9.21% | max response [8, 17]: 15% | outcome [9]: inactive

COc1ccccc1CN1CC2(CCN(C(=O)c3cc(C(F)(F)F)cc(C(F)(F)F)c3)CC2)C1
Potency [1]: > 11.4 µM (inactive) | activity change, negative = inhibition [2]: 1.43% (inactive) | activity, negative = inhibition [4]: 3.93% (inactive) | Potency [5]: > 46 µM (inactive) | Potency [6]: inactive | activity change, negative = inhibition [8]: -1.27% (inactive) | max response [8, 16]: 11.2% | max response [8, 17]: 10.9% | outcome [9]: inactive

O=C(Nc1ccccc1)N1CC[C@@]2(CCCN(C(=O)c3ccncc3)C2)C1
Potency [1]: > 11.4 µM (inactive) | activity change, negative = inhibition [2]: -15.8% (inactive) | activity change, negative = inhibition [3]: -4.67% (inactive) | activity, negative = inhibition [4]: -5.93% (inactive) | Potency [5]: > 46 µM (inactive) | Potency [6]: inactive | Potency [7]: inactive | Potency [15]: inactive | activity change, negative = inhibition [8]: 1.5% (inactive) | max response [8, 16]: 13.8% | max response [8, 17]: 15.1% | outcome [9]: inactive
